# Laboratory results published in ChEMBL document CHEMBL1157539, “Thousands of chemical starting points for antimalarial lead identification” (Nature, 2010).
# Experiments:
# Assay type in all cases: functional
# Plasmodium falciparum [1] = experiment: GSK_TCMDC: Inhibition of Plasmodium falciparum 3D7 in whole red blood cells, using parasite LDH activity as an index of growth. Test compounds present at 2uM
# Plasmodium falciparum [2] = experiment: GSK_TCMDC: Inhibition of Plasmodium falciparum Dd2 in whole red blood cells, using parasite LDH activity as an index of growth. Test compounds present at 2uM
# HepG2 = experiment: GSK_TCMDC: Percent inhibition of human HepG2 cell line. Test compounds present at 10uM.
Compound,Inhibition (Plasmodium falciparum [1]) [%],Inhibition (Plasmodium falciparum [2]) [%],Inhibition (HepG2) [%]
N#Cc1ccc(-c2ccc(C(=O)NCCCCN3CCC(c4cc(Br)c5c(c4O)CCCC5)CC3)cc2)cc1,100,50,93
COc1ccc(Br)cc1/C=C/C(=O)Nc1ccc2c(c1)CCCN(C)C2,84,10,8
CCN(CC)CCCN(CCCN(CC)CC)c1cc(C)nc(Nc2ccc(Cl)cc2)n1.O=C(O)C(=O)O,100,7,11
Cl.NC(=O)c1cccc(Nc2nccc(Nc3ccc(Oc4cccc(Cl)c4)c(Cl)c3)n2)c1,93,12,0
COc1ccc2[nH]c(C)cc(=NN=Cc3ccccc3F)c2c1,100,100,3
Cc1cccc2nc(-c3cccc(-c4ccc(CNCCc5ccncc5)cc4)c3)[nH]c12.O=C(O)C(F)(F)F,100,100,40
O=C(O)C(F)(F)F.O=c1cc(N2CCCNCC2)c(Cl)nn1Cc1ccc(NS(=O)(=O)c2ccc(Oc3ccccc3)cc2)cc1,98,0,0
FC(F)(F)c1cccc(Nc2nc3ccccc3nc2Nc2cccc(C(F)(F)F)c2)c1,100,100,45
Cc1cccc2nc(-c3cccc(-c4cccc(CNCc5cnn(-c6ccccc6)n5)c4)c3)[nH]c12.O=C(O)C(F)(F)F,99,38,12
CCc1c(C(=O)NC2CCC(N3CCC(c4ccccc4C)CC3)CC2)[nH]c2ccc(Br)cc12 (stereo not given),100,99,81
